# High-throughput results deposited in PubChem by several laboratories.
# Hits are enriched below; roughly 1.5% of the tested compounds scored in any of these assays.
# DUSP3 inh = blocks human VHR1 dual specificity phosphatase | recombinant VHR phosphatase, pNPP absorbance | actives 0.52% (n = 290,000) | inhibition, % at 13.3 µM | AID 1654; in the data active means inhibition above about 50%
# CCHFV vOTU inh = blocks the CCHF virus ovarian tumor domain protease | CCHFV vOTU protease, Pep-AMC fluorescence | inhibition, % at 11.5 µM | actives 0.55% (n = 370,000); in the data active means inhibition above about 30%; further: 0% = vehicle wells with enzyme and 100% = no enzyme wells
# RecA intein inh = blocks M. tuberculosis RecA intein splicing; cell-free RecA intein splicing, fluorescence; inhibition, % (no concentration beside the values); actives 0.75% (n = 290,000); in the data active means inhibition above about 30%;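 further: 0% = vehicle wells and 100% = reference inhibitor control wells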
# SARS 3CLpro inh = SARS-CoV 3CLpro protease inhibition | P0C6X7 | recombinant SARS-CoV 3CLpro, quenched FRET peptide cleavage | inhibition, % at 6 µM | actives 0.14% (n = 290,000) | AID 1706; in the data active means inhibition above about 12%
# Active calls of the source: *; . = no result shown.
SMILES,DUSP3 inh,CCHFV vOTU inh,RecA intein inh,SARS 3CLpro inh
COc1cccc(N2CC(C(=O)Nc3nnc(SCCN4CCOCC4)s3)CC2=O)c1 (stereo not given),6.2,-3.2,-0.8,-5.2
O=C(Oc1ccc(Br)cc1C(=S)N1CCCCC1)c1cc([N+](=O)[O-])cc([N+](=O)[O-])c1,18.8,.,63.5*,2.2
N#CC1=C(N)Oc2n[nH]c(-c3ccc(F)cc3)c2C1c1ccncc1 (stereo not given),5.0,5.9,61.6*,1.9
CCN1CCN(C(=O)CN2C(=O)COc3ccc(S(=O)(=O)N4CCOCC4)cc32)CC1,56.8*,9.6,6.2,-0.5
Cc1ccc(C)c(NC(=O)c2cc(=O)c3ccccc3o2)c1,-2.8,-9.7,0.7,-1.3
Cc1ccc(Nc2cnn(C34CC5CC(CC(CC(=O)O)(C5)C3)C4)c(=O)c2Cl)cc1,-6.4,7.8,-2.0,12.2*
O=C(NCCc1ccccc1)C1CCCN1C(=O)Nc1ccc(Cl)cc1 (stereo not given),53.3*,-8.5,1.0,2.6
Cc1ccccc1N1C(=O)C(Cl)=C(N2CCCCCC2)C1=O,-10.8,3.5,8.2,-2.1
COc1ccc(-c2csc3nc(-c4ccc(C)cc4)oc(=O)c23)cc1OC,91.8*,-5.3,-21.2,3.6
Cc1ccc(S(=O)(=O)NCCNS(=O)(=O)c2ccc(C)cc2)cc1,58.2*,6.8,-2.3,-2.9
COc1ccc(N2CCN(C(=O)CN3C(=O)NC4(CCCc5ccccc54)C3=O)CC2)cc1 (stereo not given),.,-1.5,-0.6,.
CN(CC(=O)Nc1ccccc1Cl)C(=O)CN1C(=O)NC(c2ccccc2)(c2ccccc2)C1=O,.,16.9,.,.
COc1ccc(CN(C(=O)c2cc3ccccc3oc2=O)C2CCS(=O)(=O)C2)cc1OC (stereo not given),13.0,0.3,12.5,-0.7
Cc1cccc(NC(=O)CSc2nc(N)cc(N)n2)c1,-4.6,7.3,0.9,7.5
Cn1cc(C(=O)N2CCN(c3ccccc3)CC2)c(=O)c2cc(S(=O)(=O)N3CCCC3)ccc21,19.0,5.4,-0.6,-5.3
CC(Oc1ccc2ccccc2c1)C(=O)NNC(=O)Nc1ccccc1 (stereo not given),7.7,20.0,1.6,1.4
O=C(O)C[C@@H]1C(=O)O[C@@H]2C(COC(=O)c3cc(O)c(O)c(O)c3)O[C@@H](OC(=O)c3cc(O)c(O)c(O)c3)[C@@H](OC(=O)c3cc(O)c(O)c4c3[C@H]1[C@H](O)C(=O)O4)[C@H]2OC(=O)c1cc(O)c(O)c(O)c1 (stereo not given in full),113.8*,.,.,.
COc1cc(C)ccc1OCc1cc(C(=O)N(Cc2nccn2C)C(C)C)no1,52.5*,6.4,-0.8,-3.4
Cc1cc2oc(=O)cc(CNc3ccccc3F)c2cc1O,13.3,8.9,2.5,0.3
O=C(NC1CCCCC1)C(c1ccco1)N(C(=O)C(F)(F)F)C1CC1 (stereo not given),7.5,-4.7,2.8,1.5
COc1cc(/C=C2\C(=N)N3N=C(S(=O)(=O)CC(C)C)SC3=NC2=O)ccc1OC(=O)c1ccco1,-17.2,.,31.8*,7.5
CCN(Cc1ccc(OC)c(F)c1)C(=O)C1CCCO1 (stereo not given),21.4,21.1,0.2,-3.5
CCOC(=O)C1CCN(c2nc(N)c3c(N)nc(SCC(=O)O)cc3c2C#N)CC1,-7.9,1.0,45.2*,-1.2
O=C(CCNC(=O)c1ccc(Cl)cc1)Nc1ccccc1N1CCCC1,.,10.9,-1.6,.
C=CCN1[C@H](CO)[C@H](c2ccccc2)[C@@H]1C#N,.,-2.1,.,.
SMILES,DUSP3 inh,CCHFV vOTU inh,RecA intein inh,SARS 3CLpro inh
Fc1ccc(Nc2nnc(C(F)(F)F)s2)cc1Cl,31.5,15.6,0.6,1.7
N#CCCN(C(=O)CCl)c1cccc(Cl)c1,22.5,6.8,45.3*,-1.3
O=C(COc1ccc(Cl)cc1)Nc1ccccc1Cl,53.9*,5.4,-3.2,2.5
COc1ccccc1/C=C/c1ccc2cccc(O)c2n1,52.6*,10.6,1.6,-1.7
CCN(Cc1ccc(OC)c(F)c1)C(=O)CCl,-0.5,1.6,48.9*,-0.1
COc1ccc(Cn2c3nc4ccccc4nc3c3c(=O)n(Cc4ccco4)c(C)nc32)cc1,91.2*,.,.,.
COc1ccc(CCC(=O)NC(C)c2ccccc2)cc1OC (stereo not given),56.9*,1.9,0.0,-3.8
CCN1C(=O)/C(=C\c2cccc(OC(=O)c3ccco3)c2)SC1=S,7.4,3.6,0.8,-4.1
CSc1nc(-c2ccco2)nn1C(=O)c1cccs1,33.8,7.0,31.8*,1.9
CC(=O)c1c[nH]c(C(=O)NCc2cccc(C(F)(F)F)c2)c1,52.6*,-5.2,1.2,-8.5
Cc1ccc(OCC(=O)NN=C2C3CC4CC(C3)CC2C4)cc1,.,-9.4,.,.
Cc1[nH]c2ccccc2c1C(=O)C(=O)N1CCN(c2cccc(Cl)c2)CC1,-9.3,13.2,8.6,1.1
Cc1ccc(C)c(N2CCN(S(=O)(=O)c3ccc4c(c3)CC(=O)N4C)CC2)c1,12.8,2.8,-0.5,3.0
CN(C)C(=O)C1C2NC(=S)N(c3cccc(Cl)c3)C1(C)Oc1ccc(Cl)cc12 (stereo not given),11.9,-0.3,1.7,2.6
Cc1cc(O)cc(=O)n1-c1cccc(Br)c1,.,-3.8,.,.
CCCN(CC(=O)Nc1ccccc1C)C(=O)CSc1ccccc1C,.,16.5,.,.
Clc1ccc(CCNc2nc3ccccc3n3nnnc23)cc1,50.0*,-3.0,0.0,-7.9
O=C(Nc1nccs1)c1ccc(NC(=O)C2CC=CCC2C(=O)O)cc1 (stereo not given),53.0*,14.4,-2.9,3.0
O=c1c2ccccc2nc(/C=C/c2cccnc2)n1Cc1ccccc1,25.2,4.5,49.0*,11.9
CCCc1[nH]nc2c1C(c1ccc(OC(=O)N3CCOCC3)cc1)C(C#N)=C(N)O2 (stereo not given),37.7,-12.3,47.8*,-2.0
OCCCCNCc1ccc(OCc2ccccc2)cc1,51.9*,3.6,-4.9,1.1
CCn1c(SCC(=O)Nc2ccc(Cl)cc2)nnc1C1CC1,3.9,-2.8,2.1,-0.3
O=C(CN1C(=O)NC2(CCCc3ccccc32)C1=O)N1CCN(C(=O)c2ccco2)CC1 (stereo not given),54.3*,-0.3,.,-11.3
CCn1c(=O)c([N+](=O)[O-])c(Cl)c2ccccc21,34.4,.,40.7*,-4.9
CN(C)C(=O)CSc1nc(-c2ccccc2)c(-c2ccccc2)o1,50.7*,10.2,-1.1,4.2
SMILES,DUSP3 inh,CCHFV vOTU inh,RecA intein inh,SARS 3CLpro inh
Cc1cc(=O)n2nc(N3CCC(C(=O)NCc4ccccc4)CC3)sc2n1,52.1*,8.1,-5.4,-3.1
Cc1cc2cc(C#N)c(NCCNC(=S)NCCCN3CCOCC3)nc2cc1C,59.9*,-26.9,-39.8,9.6
COCCCOc1cc(NCc2ccccc2)c2ncn(C(C)C)c2c1,.,6.7,.,.
CCn1ncc(NC(=S)NCCc2ccc(OC)c(OC)c2)c1C(N)=O,13.0,6.2,0.0,-0.4
Nc1cc(N)nc(SCC(=O)Nc2ccc3c(c2)OCO3)n1,53.3*,8.2,-4.0,-5.4
O=C(CCCN1C(=O)/C(=C\c2ccccc2)SC1=S)Nc1ccc(O)cc1C(=O)O,-6.0,27.5,41.1*,7.1
Cc1cc(OCc2cc(C(=O)N(C)CCc3cnn(C)c3)no2)cc(C)c1Cl,1.1,12.2,6.8,4.5
CC(C)CNC(=O)OCc1cn(Cc2cc(F)ccc2F)nn1,.,-6.6,.,.
O=c1c2ccccc2nc(/C=C/c2ccccc2)n1CCc1ccccc1,40.4,-15.4,-1.7,-0.3
CCCCNc1nc2c(c(=O)[nH]c(=O)n2C)n1CCCc1ccccc1,.,-13.1,.,.
CC(C)Cc1ccc(C(C)CC2=CCC(CN(C)C)C2=O)cc1 (stereo not given),.,6.0,.,.
